Laboratory results reported in PubChem BioAssay (NCI).
About 83,000 compounds went through this panel and 20% of them were active in at least one assay; those are over-represented in the sample as a whole.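 Assay: single dose, 48 h. Readout: percent growth (0 = no net growth; negative = cell death). Active: <10.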 Unmarked numbers belong to inactive results. Calls of active or inactive are those of the source.

test system: HL-60(TB) leukemia; assay: NCI-60 one-dose screen, 48 h (100 = growth as untreated, 0 = no growth, -100 = all killed); conditions: 10 µM unless noted

Row | SMILES | growth
1 | CO[C@H]1CC(O[C@@H]2/C(C)=C/C[C@@H]3C[C@@H](C[C@]4(C=C[C@H](C)[C@@H](C5CCCCC5)O4)O3)OC(=O)[C@@H]3C=C(C)[C@@H](O)[C@H]4OC/C(=C\C=C\[C@@H]2C)[C@]43O)O[C@@H](C)C1O[C@H]1C[C@H](OC)[C@@H](O)[C@H](C)O1 (stereo not given in full) | -50.5% (active)
2 | COc1cc(OC)cc(C2C(C#N)=C(N)Oc3c2ccc2ccc(O)cc32)c1 (stereo not given) | -23.8% (active)
3 | Nc1nc(Nc2cccc(F)c2)nc2ccccc12 | 28.6%
4 | CCC12CCC3c4ccc(O)cc4CCC3C1CC(O)C2O (stereo not given) | 63.1%
5 | CCCCCCCCCCCCCCCC1=NC(C)(C)CN1C(C)C | -62.9% (active)
6 | COc1cc2c3c(c1O)-c1ccccc1[C@@H]1OC(=O)N(CC2)[C@H]31 | 112%
7 | COc1ccc2nc(C)cc(Nc3ccccc3O)c2c1 | 5.11% (active)
8 | CC(=O)Nc1ccc2c(c1)Cc1c(F)c(F)c(F)c(F)c1-2 | 65.5%
9 | COc1cc(/C=C/C(=O)N2c3ccccc3CC2C)c(OC)c2c1OCO2 (stereo not given) | 91.7%
10 | OCCNc1nc(NCCO)nc(Nc2ccc(C3=NN(c4cc(Cl)cc(Cl)c4)C(c4ccc(Cl)cc4)C3)cc2)n1 (stereo not given) | 13.7%
11 | O=C(Nc1ccccc1Cl)c1c[nH]c(=O)c(-c2ccc(N3CCCOC4(CC4)C3)cc2)c1 | 28.3%
12 | Nc1nc(C(=O)N/N=C/c2ccc(N3CCOCC3)cc2)nn1-c1ccc(S(N)(=O)=O)cc1 | 101%
13 | Cc1cc(C(C)(C)C)cc(C)c1Br | 108%
14 | COC(=O)c1ccc2[nH]c(O)c(C(=Nc3ccc(N(C)C(=O)CN4CCN(C)CC4)cc3)c3ccccc3)c2c1 | -14.4% (active)
15 | Cc1cccc2c1NC(=O)[C@@]21[C@H](C(=O)c2ccccc2)[C@]2(C(=O)Nc3ccccc32)[C@H]2CCCN21 | 14.6% [100 µM]
16 | O=C1CC[C@@H](C(=O)N[C@H]2CSSC[C@@H](C(=O)NCCc3ccccc3)NC(=O)[C@H](Cc3ccccc3)NC(=O)[C@@H]3CCCN3C(=O)[C@@H]3CCCN3C2=O)N1 | 76.3%
17 | CCNC(=O)Oc1ccc(/C(=C(/CC)Cc2ccccc2)c2ccc(OCCN3CCCC3)cc2)cc1 | 69.2%
18 | O=C1N[C@@H]2[C@@H](O)[C@@H](O)[C@H](O)C[C@H]2c2cc3c(c(O)c21)OCCO3 | -18.8% (active)
19 | CN1C2C=CC(=O)C1C1C(=O)N(c3ccccc3)C(=O)C12 (stereo not given) | 55.7%
20 | Cn1c(=O)c2c(nc3n(-c4ccc(Cl)cc4Cl)c(Sc4nc(-c5ccccc5)c(C#N)c(=O)[nH]4)cn23)n(C)c1=O | 76.5%

Row | SMILES | growth
21 | CS(=O)(=O)c1ccc(-c2nc3ccccc3n2CC(=O)N/N=C/c2ccccc2)cc1 | 141%
22 | COc1ccc(C(=O)c2cc(C)c(OC)c(C)c2)c(OC)c1OC(=O)C(Cl)Cl | -35.7% (active)
23 | COc1cc(NN=C(c2ccc(O)cc2)c2ccc(O)cc2)c([N+](=O)[O-])cc1[N+](=O)[O-] | 133%
24 | CCC(c1ccccc1)C(CC)c1ccc(O)c(O)c1 (stereo not given) | 68%
25 | CCCOc1cc2ccccc2cc1C(=O)Nc1nc(N)c2c(ccc3nccc32)[nH]1 | -56.3% (active)
26 | COc1ccc2c(c1)c(-c1ccc(-c3cn(C)c4ccc(OC)cc34)[nH]1)cn2C | -24.7% (active)
27 | COc1ccc(/C=C/C(=O)c2ccc(NC(=O)CSc3nc4c([nH]3)c(=O)n(C)c(=O)n4C)cc2)cc1OC | 99.5%
28 | CC1(O)OC(COc2ccc(Cl)cc2)COC1O (stereo not given) | 105%
29 | CCN(CC)c1ccc(/C=N/NC(=O)C[N+](C)(C)C)cc1 | 35.5%
30 | O=[N+]([O-])c1ccccc1NC1c2ccccc2Oc2ccccc21 | -14.4% (active)
31 | OC(COc1ccccc1)CN1CCN(c2ccc(Cl)cc2)CC1 (stereo not given) | 83.3%
32 | COc1ccc(C(=O)c2sc3nc4c(c(C(F)(F)F)c3c2N)CN(C(C)=O)CC4)cc1OC | 98.7%
33 | Cc1ccc2nc(-c3ccc(C(=O)NNC(=S)Nc4ccccc4)cc3)[nH]c2c1 | 98%
34 | COc1ccc(/C=N/NC(=O)c2cnn3c2NC(c2ccccc2)C3)cc1OC (stereo not given) | 36.4%
35 | Cc1ccc(NC(=O)Cn2nncc2CN2C(=O)CSC2=O)cc1C | 95%
36 | CC[C@@H](C(=O)[C@@H](C)[C@@H](O)[C@H](C)[C@@H]1O[C@@H]([C@@H](CC)C(=O)O)CC[C@@H]1C)[C@H]1OC2(C=C[C@@H](O)[C@]3(CC[C@@](C)([C@H]4CC[C@](O)(CC)[C@H](C)O4)O3)O2)[C@H](C)C[C@@H]1C (stereo not given in full) | -45.6% (active)
37 | COc1cccc2cc(N(C)c3ncnc4ccccc34)ccc12 | -29.1% (active)
38 | COc1cc(-c2c3c(cn2CCN2CCCCC2)-c2oncc2CC3)cc(OC)c1OC | 109%
39 | Cc1c(-c2ccc(O)cc2)n(Cc2ccc(OCCN3CCCCCC3)cc2)c2ccc(O)cc12 | 74.6%
40 | Cc1cn(C)cn1 | 116%
